Screens from PubChem BioAssay.
The list is not random: actives were taken first. Their share in the collection is about 4.3%.
FAS TE block – inhibitors of human fatty acid synthase thioesterase domain. P49327. recombinant FAS-TE, OMFH fluorogenic substrate, fluorescence endpoint. inhibition, % at 15 µM. 360,000 tested, 0.67% active. AID 602261;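 active = compounds whose normalised, plate-corrected inhibition of enzyme fluorescence in the single-dose primary screen is 50% or more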;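 also: 0% = DMSO with enzyme and 100% = substrate without enzyme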
GRIN3A LBD mod – modulates the human NR3A ligand-binding domain. NR3A LBD differential scanning fluorimetry, Tm shift; 0% = protein alone, 100% = glycine-bound protein. Tm shift relative to glycine control, % at 25 µM. 340,000 tested, 2.5% active;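 active = melting temperature shift of at least 10% of the positive control shift, at one fixed dose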
HGIII-sPLA2 inh – Inhibits HGIII-sPLA2 liposome hydrolysis, primary screen; inhibition, % at 12.2 µM; AID 743126; QFRET BODIPY PC-A2 liposome hydrolysis, fluorescence; 370,000 tested, 0.56% active;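 active = inhibition above mean plus 3 SD of compounds lying within the high and low control bounds, cut at about 19% in these data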;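 also: 0% = median of test compound wells and 100% = no enzyme DMSO wells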
ADAM10 inh – inhibitors of human ADAM10 | O14672 | recombinant ADAM10, EDANS/DABCYL FRET peptide cleavage, 3 h | inhibition, % at 7 µM | 370,000 tested, 0.62% active | AID 720582;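 active = inhibition above a per-campaign cutoff equal to the mean of compounds falling between control-based bounds plus 3 SD, cut at about 20% in these data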;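 also: 0% = DMSO wells while the 100% control is not disclosed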
Target sequence (O14672 214-748 limits assumed): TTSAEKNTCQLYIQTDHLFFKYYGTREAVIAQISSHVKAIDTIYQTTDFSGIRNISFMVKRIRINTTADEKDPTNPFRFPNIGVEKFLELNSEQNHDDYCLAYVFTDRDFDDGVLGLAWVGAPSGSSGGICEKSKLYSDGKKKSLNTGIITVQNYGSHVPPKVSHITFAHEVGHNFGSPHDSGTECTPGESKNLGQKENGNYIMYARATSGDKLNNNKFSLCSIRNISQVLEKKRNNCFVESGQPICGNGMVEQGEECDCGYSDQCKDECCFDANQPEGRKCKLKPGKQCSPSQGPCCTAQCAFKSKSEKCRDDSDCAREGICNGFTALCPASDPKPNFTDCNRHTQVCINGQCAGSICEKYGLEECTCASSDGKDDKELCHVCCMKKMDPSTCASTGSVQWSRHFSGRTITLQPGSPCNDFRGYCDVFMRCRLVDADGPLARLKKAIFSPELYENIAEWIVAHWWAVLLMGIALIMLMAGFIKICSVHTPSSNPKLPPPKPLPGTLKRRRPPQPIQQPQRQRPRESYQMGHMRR
ADAM17 inh – inhibits human ADAM17. inhibition, % at 6.95 µM. AID 720648. 370,000 tested, 0.83% active. recombinant ADAM17, EDANS/DABCYL FRET peptide cleavage. P78536;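 active = inhibition above the mean of compounds lying between control limits plus 3 SD, set per campaign, cut at about 8.5% in these data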;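 also: 0% = DMSO-only wells as the low control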
* hit, by the source's call; i = inactive; nt = no result given.

SMILES	FAS TE block	GRIN3A LBD mod	HGIII-sPLA2 inh	ADAM10 inh	ADAM17 inh
NC(=O)C1CCN(c2ccnc(Cl)n2)CC1	nt	nt	-2	3	0
CCOC(=O)c1nnn(-c2nonc2-n2cccc2)c1CN1CCCCC1	18	18*	-5	2	-1
OC(c1ccccc1)(c1ccccc1)C1CCN(CCCOc2ccccn2)CC1	nt	nt	3	-9	-3
COc1ccc(C(=O)N/N=C/c2ccc(OC)c(COc3ccc(F)cc3F)c2)cc1	16	15*	0	0	4
Oc1ccc(C2=NN(c3ccccc3)C(c3ccc(F)cc3)C2)cc1 (configuration not stated)	32	21*	-2	i	i
O=C(NC1CCCCN(Cc2ccc(Cl)cc2)C1=O)c1ccc(-c2ccccc2)cc1 (configuration not stated)	nt	nt	-10	16	3
COCCNC(=O)CN(c1ccc(OC)c(OC)c1)S(=O)(=O)c1ccc(C)cc1	6	14*	0	2	4
FC(F)(F)c1cc(CCN2C(=S)NC[C@@H]2c2ccccc2)cc(C(F)(F)F)c1	-46	3	-4	13	3
COc1ccc(CCNC(=O)c2cc(-c3ccc(C)c(C)c3O)n[nH]2)cc1OC	5	-3	-31	7	-2
Cc1ccc2nc(C)c(C(=O)N/N=C/c3ccco3)cc2c1	-12	11*	1	-2	2
C[C@H]1[C@@H](NCc2ccccc2)CC[C@@]23CCCN2C(=O)CCC[C@@H]13	nt	nt	2	2	-2
O=C(COc1cccc(NC(=O)c2cccs2)c1)c1ccc(F)cc1	22	13*	-19	-3	2
O=C(CN1C(=O)c2ccccc2C1=O)N1CCN(C2c3ccccc3-c3ccccc32)CC1	56*	-7	4	3	3
Nc1[nH]c(C(=O)c2ccccc2)c(-c2ccc(Cl)cc2)c1C(=O)c1c[nH]c2ccc(F)cc12	nt	nt	-13	0	-2
Fc1cccc(CNC(=S)OC2CCC23CCC(c2ccccc2)CC3)c1 (configuration not stated)	nt	nt	-1	-8	-4
Nc1ncnc2c1ncn2[C@@H]1O[C@H](C(=O)N[C@@H](CCc2ccccc2)C(=O)O)[C@@H](O)[C@H]1O	nt	nt	4	5	3
C/C(=N\Nc1nc(N)cc(Cl)n1)c1ccc(Cl)c(Cl)c1	1	18*	-3	-3	-2
CC(C)(C)OC(=O)Nc1ccc([C@H](NC(=O)OC(C)(C)C)C(=O)OC(C)(C)C)cc1	-9	-3	2	0	0
CNC(=O)CS(=O)(=O)CC(=O)Nc1cc(OCCOC)c(Cl)cc1Cl	-3	-1	-2	-2	0
CCOC(=O)[C@@]12CCCC3=C1N(CCC3)C(=O)[C@H]2CC(=O)N1CCN(C(=O)c2ccco2)CC1	nt	nt	5	-2	1
O=C(NC(=S)Nc1cccc2c(O)cccc12)c1ccccc1[N+](=O)[O-]	0	34*	-1	0	2
CCOC1=C2[C@@H](CN(S(=O)(=O)c3ccc(C)cc3)[C@H]2c2ccccc2)[C@H]2C(=O)N(c3ccccc3)C(=O)[C@H]2C1	28	nt	9	-19	-4
CCCCCCCCN1C(=O)[C@@H](CC(=O)N2CCCC2)C[C@@]2(C(=O)OC)C1=C[C@H](COCc1ccccc1)O[C@@H]2C	nt	nt	-17	7	4
COc1ccc(-c2noc(N(C)CC(=O)Nc3cccc(C(F)(F)F)c3)n2)cc1	36	10*	-54	17	5
CC(=O)c1cccc(Nc2nc(-c3ccccc3)cs2)c1	14	32*	-14	-1	0
SMILES	FAS TE block	GRIN3A LBD mod	HGIII-sPLA2 inh	ADAM10 inh	ADAM17 inh
C[C@@H]1CCN(C2CC2)S(=O)(=O)c2ccc(N3CC[C@H](O)C3)cc2O1	nt	nt	6	0	1
c1ccc(-c2nnc(-c3ccccc3)c(-c3c[nH]c4ccccc34)n2)cc1	0	15*	2	1	2
O=C(CSc1nc2ccc(Cl)cc2[nH]1)Nc1ccc2c(c1)CCC2	11	21*	-28	13	5
COc1ccc(NC(=S)/N=C(\N)Nc2nc(C)c3ccc(C)cc3n2)cc1	32	7	-2	-5	0
COc1ccccc1N1CCN(S(=O)(=O)c2ccc([N+](=O)[O-])cc2)CC1	9	nt	4	-5	-3
COc1ccc(N(C(=O)CCl)C(C(=O)NCCc2ccccc2)c2cccs2)cc1 (configuration not stated)	63*	10	-3	-7	1
